{"source": "PubChem BioAssay (NCATS)", "note": "Records with an inconclusive call do not appear. The source made the active and inactive calls. The call rests on the fitted dose curve; in most records, active means well fitted cell-killing curve with a large enough effect; inconclusive means small, poorly fitted or top-dose-only effect; inactive means flat fitted curve, though single readings scatter. On the % scale 0 is the no-effect control and ±100 the full control effect; potency means the concentration at half of the fitted maximal effect."}
{"experiment": "Cell Viability - LYMP2-021 (AID 974);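 further: compound exposure lasts 24 hours at 37 °C; nearly all actives have a fitted effect of over 55% in size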", "settings": "LYMP2-021 lymphoblastoid cells viability; series mostly up to 92.2 µM; activity change, negative = cytotoxicity: at the top concentration", "description": "NIH Chemical Genomics Center [NCGC]\nNIH Molecular Libraries Screening Centers Network [MLSCN]\nNational Institutes of Environmental Health Sciences [NIEHS]\nNational Toxicology Program [NTP]\nWe have developed a 1536-well cell-based assay for quantitative high throughput screening (qHTS) against a number of cell lines to determine in vitro cytotoxicity of small molecules. This particular assay uses a human lymphoblastoid cell line (LYMP2-021) purchased from Coriell Institute for Medical Research.\nNCGC Assay Protocol Summary:\nThe CellTiter-Glo luminescent cell viability assay (Promega) is a homogeneous method to measure the number of viable cells in culture. The end point readout of this assay is based on quantitation of intracellular ATP, an indicator of metabolic activity, using the luciferase reaction. Luciferase catalyzes the oxidation of beetle Luciferin to oxyluciferin and light in the presence of ATP. The luminescent signal is proportional to amount of ATP present.\nUsing the CellTiter-Glo luminescent cell viability assay, the amount of cellular ATP was measured in the lymphoblastoid cell line with complete culture medium following compound treatment for 24 hours. The assay was performed in opaque white Kalypsys 1536-well plates. In the screen, tetraoctylammonium bromide was used as positive control. Library compounds were measured for their ability to cause acute toxicity in the cell line, as reflected by a decrease in intracellular ATP levels, in a concentration-dependent manner. […] AC50 values were determined from concentration-response data modeled with the standard Hill equation.\nqHTS protocol for CellTiter Glo lymphoblastoid cellular assay\n[Step] [Parameter] [Value] [Description]\n1. Reagent; 5 uL; 2500 lymphoblastoid cells/well\n2. Time; 5 hr; 37 C incubation\n4. Controls; 23 nL; Tetraoctylammonium bromide 6.4pM to 92 uM\n5. Time; 24 hr; 37 C incubation\n6. Reagent; 5 uL; CellTiter Glo reagent\n7. Time; 30 min; Room Temperature\n8. Detection; Luminescence; Viewlux plate reader\nKeywords: cell viability, cytotoxicity, lymphoblastoid cell line, luminescence, NTPHTS, NTPHTS_NCGC, NIEHS, DSSTox, MLSMR, MLSCN, NIH Roadmap, qHTS, NCGC"}
{"smiles": "Cc1cc2nc(N)sc2cc1C", "activity change, negative = cytotoxicity": "-15.2% (inactive)"}
{"smiles": "CC1=C(/C=C/C(C)=C/C=C/C(C)=C/C=O)C(C)(C)CCC1", "Potency": "50.1 µM (active)"}
{"smiles": "C=CC1CO1", "note": "(stereo not given)", "activity change, negative = cytotoxicity": "-0.904% (inactive)"}
{"smiles": "Oc1c(Cl)cc(Cl)c(Cl)c1Cl", "activity change, negative = cytotoxicity": "-5.82% (inactive)"}
{"smiles": "CC(C)OCC1CO1", "note": "(stereo not given)", "activity change, negative = cytotoxicity": "3.67% (inactive)"}
{"smiles": "C=C1CC[C@H](O)C/C1=C/C=C1\\CCC[C@]2(C)[C@@H]([C@H](C)CCCC(C)C)CC[C@@H]12", "Potency": "39.8 µM (active)"}
{"smiles": "Nc1cnn([C@@H]2O[C@H](CO)[C@@H](O)[C@H]2O)c(=O)n1", "activity change, negative = cytotoxicity": "7.37% (inactive)"}
{"smiles": "O=C1c2ccccc2C(=O)C1(O)O", "activity change, negative = cytotoxicity": "-24.9% (inactive)"}
{"smiles": "NC(=O)Nc1nc2ccccc2[nH]1", "activity change, negative = cytotoxicity": "-1.83% (inactive)"}
{"smiles": "CC(=O)Nc1cccc(C)c1", "activity change, negative = cytotoxicity": "-5.51% (inactive)"}
{"smiles": "c1ccc(COCc2ccccc2)cc1", "activity change, negative = cytotoxicity": "-1.29% (inactive)"}
{"smiles": "CCCCCCCCC1CO1", "note": "(stereo not given)", "activity change, negative = cytotoxicity": "-1.15% (inactive)"}
{"smiles": "Oc1ccc2c(c1)OCO2", "activity change, negative = cytotoxicity": "-1.66% (inactive)"}
{"smiles": "Brc1ccc(-c2ccccc2)cc1", "activity change, negative = cytotoxicity": "-7.12% (inactive)"}
{"smiles": "CC(=O)OC1CC(C)OC(C)O1", "note": "(stereo not given)", "activity change, negative = cytotoxicity": "-0.508% (inactive)"}
{"smiles": "O=[N+]([O-])c1cccc(I)c1", "activity change, negative = cytotoxicity": "-0.395% (inactive)"}
{"smiles": "O=C(Cl)c1ccc([N+](=O)[O-])cc1", "activity change, negative = cytotoxicity": "-2.61% (inactive)"}
{"smiles": "Cc1ccc(N)cc1[N+](=O)[O-]", "activity change, negative = cytotoxicity": "-8.01% (inactive)"}
{"smiles": "COc1cc(-c2ccc(N=C=O)c(OC)c2)ccc1N=C=O", "activity change, negative = cytotoxicity": "-3.9% (inactive)"}
{"smiles": "CCCCOC(=O)COc1ccc(Cl)cc1Cl", "activity change, negative = cytotoxicity": "3.44% (inactive)"}
{"smiles": "COc1ccc(C(=O)Nc2ccccc2)cc1[N+](=O)[O-]", "activity change, negative = cytotoxicity": "-13.4% (inactive)"}
{"smiles": "CCCC(=O)OC(=O)CCC", "activity change, negative = cytotoxicity": "2.26% (inactive)"}
{"smiles": "CCCCCCCC/C=C\\CCCCCCCC(=O)N(CCO)CCO", "activity change, negative = cytotoxicity": "-9.39% (inactive)"}
{"smiles": "Nc1ccccc1O", "activity change, negative = cytotoxicity": "-20.4% (inactive)"}
{"smiles": "CCCCNCC", "activity change, negative = cytotoxicity": "0.678% (inactive)"}
{"smiles": "O=[N+]([O-])c1ccc(F)cc1F", "activity change, negative = cytotoxicity": "-24.6% (inactive)"}
{"smiles": "Cc1ccccc1OCC1CO1", "note": "(stereo not given)", "activity change, negative = cytotoxicity": "-7.06% (inactive)"}
{"smiles": "O=C(O)/C=C/c1ccc(/C=C/C(=O)O)cc1", "activity change, negative = cytotoxicity": "0.13% (inactive)"}
{"smiles": "Oc1ccc(O)c2c(O)cccc12", "Potency": "50.1 µM (active)"}
{"smiles": "OC1CCCCC1", "activity change, negative = cytotoxicity": "-1.25% (inactive)"}
{"smiles": "CCCCC(CC)COCCCN", "note": "(stereo not given)", "activity change, negative = cytotoxicity": "-12.6% (inactive)"}
{"smiles": "CC/C=C/C/C=C/C/C=C/CCCCCCCC(=O)OCC", "Potency": "50.1 µM (active)"}
{"smiles": "OCC(CO)(CBr)CBr", "activity change, negative = cytotoxicity": "0.365% (inactive)"}
{"smiles": "C=CC(=O)CC", "activity change, negative = cytotoxicity": "0.209% (inactive)"}
{"smiles": "c1c[nH]cn1", "activity change, negative = cytotoxicity": "-0.596% (inactive)"}
{"smiles": "Cc1c(N)cccc1Cl", "activity change, negative = cytotoxicity": "-1.27% (inactive)"}
{"smiles": "C=CC(=O)OCCCCCCOC(=O)C=C", "Potency": "39.8 µM (active)"}
{"smiles": "Nc1cc(C(=O)O)c(O)c(S(=O)(=O)O)c1", "activity change, negative = cytotoxicity": "-3.56% (inactive)"}
{"smiles": "CCOC(=O)C1OC1c1ccccc1", "note": "(stereo not given)", "activity change, negative = cytotoxicity": "-10.9% (inactive)"}
{"smiles": "O=C1OC(=O)c2ccccc21", "activity change, negative = cytotoxicity": "-13.5% (inactive)"}
